The full list was thinned out, with hits kept by preference.
Dicer processing: blocks human Dicer maturation of pre-miR-21; z-score at 25 µM; Q9UPY3; 47,000 compounds, 6% hits; cat-ELCCA pre-miR-21 Dicer processing, chemiluminescence; hits give high values; AID 1347074; in the data active = z-score above about 3, passing the limit was not always enough;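 also: plate controls were vehicle for no effect and no enzyme for full effect; higher signal means more uncleaved substrate so more Dicer inhibition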
Active calls of the source: *.

SMILES	Dicer processing
COc1cccc(C(O)c2nccn2C)c1OC (centres undefined)	3.1
O=C1NN(c2ccccc2)C(=O)C2C3c4ccccc4C(c4ccccc43)C12 (centres undefined)	-4.3
O=C(O)CNC(=O)c1c(F)cccc1F	0
O=C1CCCc2c1ccc1c3c(ccc21)C(=O)CCC3	-0.13
COCCN1C(=O)C(=O)/C(=C(\O)c2ccc(OC)c(C)c2)C12C(=O)N(C)c1ccccc12 (centres undefined)	3.2*
Cc1nc(-c2cccnc2)[nH]c(=O)c1CC1CC1	2.4
O=C(Cn1cccc(C(F)(F)F)c1=O)Nc1cccc(Cl)c1	15
COc1cccc2c(=O)c3ccccc3oc12	-0.98
COc1c(Cl)cccc1-c1cn2ccccc2n1	-1.6
COC(=O)c1ccc(NC2SC(=O)N(c3ccccc3)C2=O)cc1 (centres undefined)	0.49
Cc1ccc(-c2oc3ccc(C)cc3c(=O)c2O)cc1	-2.2
CCc1nnc2sc(-c3ccc(N)cc3)nn12	3.4*
O=C(O)CCCC(=O)N1N=C(c2cccs2)CC1c1cn(-c2ccccc2)nc1-c1ccccc1 (centres undefined)	2.5
Nc1nonc1-n1nnc(C(=O)O)c1-c1ccc(C2CCCCC2)cc1	0.92
COCOc1ccc(C(=O)O)cc1OC	-0.83
CC(C)c1c(O)nc(SCCN2CCOCC2)[nH]c1=O	-0.1
O=C(O)c1ccc2nc(-c3ccccc3)c(-c3ccccc3)nc2c1	0.57
CNC(=O)c1c(NC(=O)c2ccco2)sc2c1CCC(C(C)(C)C)C2 (centres undefined)	0.51
Cc1ncc(CCCCN(C)C)c2c1[nH]c1ccccc12	7.7*
Cc1cccc(C(=O)Nc2sc3c(c2C(=O)NC(C)(C)C)CCC3)c1	9.5
CCOc1ccc(C2Nn3c(C)nnc3SC2C(=O)NCC2CCCO2)cc1 (centres undefined)	3.4*
Cc1ccccc1Cn1c(NCC2CCCO2)nc2c1c(=O)n(C)c(=O)n2C (centres undefined)	1.7
COc1cc(C2CC(=O)Nc3nc(N)[nH]c(=O)c32)ccc1OCc1ccccc1 (centres undefined)	3.4
CC(C)(C)c1cc(NS(=O)(=O)c2ccc(C#N)cc2)no1	0.33
COc1cccc(NC(=O)Nc2c(-c3cccc(C(F)(F)F)c3)c(C(F)(F)F)nn2C)c1	-0.27
SMILES	Dicer processing
CCc1ccnc(NS(=O)(=O)c2ccc(C)cc2)c1	0.38
CC(=O)Nc1nc(NC(C)=O)nc(-c2ccccc2C)n1	0.44
C=CCc1c(C)nc(SC)nc1Nc1ccc(C(=O)OCC)cc1	-0.05
Cc1cc(Nc2ccccc2)c2ccccc2n1	1.5
CCOC(=O)c1sc(NC(=O)c2sc3ccccc3c2Cl)nc1C	-0.51
COc1cc2c(c([N+](=O)[O-])c1)NC(c1ccccc1)CC2c1ccccc1 (centres undefined)	-0.3
CC(C)(C)c1ccc(CSCCNC2=CC(=O)CC(c3ccc4c(c3)OCO4)C2)cc1 (centres undefined)	0.73
CC(C)N(Cc1ccc(N(C)C)cc1)S(=O)(=O)c1cccc(C(F)(F)F)c1	0.47
CNC(=S)N/N=C/c1c(O)ccc2ccccc12	0.57
CCOC(=O)c1oc2cc(O)ccc2c(=O)c1-c1ccc2c(c1)OCCO2	2.6
CC(=O)Nc1nc2ccc(NC(=O)c3c([N+](=O)[O-])cnn3C)cc2s1	1.1
Oc1ccc(Cl)cc1C1=NN2C(C1)c1ccccc1OC2c1ccsc1 (centres undefined)	6.7*
CCc1ccnc(NS(=O)(=O)c2ccc(C#N)cc2)c1	-1.2
Cc1ccc(C)n1-c1sc2c(c1C(=O)NNS(=O)(=O)c1ccc(C(F)(F)F)cc1)CCCC2	-0.2
Cc1ccc(C(=O)Oc2cccc(C3C4=C(Nc5c3c(=O)[nH]c(=O)n5C)c3ccccc3C4=O)c2)cc1 (centres undefined)	0.21
CCCSc1nc(N2CCCC2)c2c(c1C#N)CC(C)(C)OC2	3.6*
COc1ccccc1C1C(C(=O)OC2CCCCC2)=C(C)NC2=C1C(=O)CCC2 (centres undefined)	-0.36
Cc1cc(N2CCN(c3ccc(Cl)cc3)CC2)n2ncnc2n1	-1.3
Cc1onc(-c2c(Cl)cccc2Cl)c1CSC(=S)SC(C)(C)C	-1.6
CCn1ccnc1C(O)c1ccc(C)cc1 (centres undefined)	3.1*
O=C(NCCO)c1cc2ccccc2c(=O)s1	3.8*
CSC1=C(C#N)C(=O)NC(c2cccs2)S1 (centres undefined)	0.19
CCC(C)OC(=O)COc1ccc2c(=O)c(-c3ccc(OC)c(OC)c3)c(C(F)(F)F)oc2c1 (centres undefined)	-1.2
COc1cc(/C=N/N=C2/NC(=O)CS2)cc(OC)c1	0.79
Cn1c(-c2ccccc2)cnc1NCc1ccc(Br)cc1	1.1
SMILES	Dicer processing
CC(Oc1ccccc1-c1ccccc1)c1n[nH]c(=S)n1-c1ccccc1 (centres undefined)	3.3*
S=C(NCC1CC1)Nc1ccc2[nH]ccc2c1	4.8*
Fc1cccc(CN2CCN(Cc3ccco3)CC2)c1	3.5*
Oc1ccc(/C=N/NC(=S)NC2CC3CCC2C3)cc1 (centres undefined)	24*
CCOC(=O)c1nnn(-c2nonc2N)c1CN(C)c1ccccc1	-0.22
O=C(CS(=O)(=O)c1ccc(C(F)(F)F)cc1[N+](=O)[O-])Nc1ccc(F)cc1F	-0.38
CC1CC2(CC(C)(c3csc(Nc4ccccc4)n3)OC2=O)C(=O)O1 (centres undefined)	4.9*
CC(C)C[C@H](NC(=O)c1ccc(Cl)cc1Cl)C(=O)O	2.2
Nc1ccc(-c2nc3cc(N)ccc3n2-c2ccccc2)cc1	3.4*
Clc1ccc(N2C=Nc3cc(Cl)c(Cl)cc3C2)cc1Cl	3.1*
Cc1ccc(Sc2ccc(NC(=O)Nc3ccc(SC(F)(F)F)cc3)cn2)cc1	-0.98
CCOc1nc(-c2ccccc2)ccc1-c1noc(-c2cc(OC)cc(OC)c2)n1	0.55
c1ccc(-c2nc3ccccc3nc2-c2ccsc2)cc1	0.75
C=CCn1c(=O)n(-c2ccc(C)cc2)c(=O)c2cc(-c3ccccc3)sc21	-0.59
CCCCN(c1nc(C)cc(OC)n1)S(=O)(=O)c1ccc(C)cc1	0.7
Nc1cccc(-c2nc3ccc(N)cc3[nH]2)c1	-1.6
Cc1oc2cc(O)ccc2c(=O)c1Oc1ccccc1Br	3.5*
C=CCN(c1ccccc1C1=N/C(=C\c2ccc(C)cc2)C(=O)O1)S(=O)(=O)c1ccc(Cl)cc1	-0.86
Cc1cc(F)ccc1S(=O)(=O)Nc1c(C)n(C)n(-c2ccccc2)c1=O	-0.46
CCc1ccc(-c2ncnn2-c2ccc(Cl)cc2)cc1	3.2*
Cn1c(=O)oc2cc(S(=O)(=O)N(CCO)CCO)ccc21	1.3
CCSCCOC(=O)C1=C(C)NC2=C(C(=O)CC(c3cccs3)C2)C1c1ccc(C)o1 (centres undefined)	0.78
Cc1ccc(-c2cn3c4ccccc4nc3n2CCCN2CCCCC2)cc1	2.9
Nc1nc2ccccc2n1CCOc1ccc(Br)cc1	2.5
Cc1sc2c(c1C)C(=O)/C(=C\Nc1ccccc1Cl)S(=O)(=O)N2C	4.8*
SMILES	Dicer processing
CC(=O)Nc1cc(C)c(Br)cc1[N+](=O)[O-]	0.37
CN(C)CCN1C(=O)C(O)=C(C(=O)c2ccco2)C1c1ccco1 (centres undefined)	-0.28
CC1=C(C(=O)OC(C)C)C(c2ccc(F)cc2)n2c(nc3ccccc32)N1 (centres undefined)	-0.55
COc1cccc(C(Nc2ccccn2)c2ccc3ccc(C)nc3c2O)c1OC (centres undefined)	0.22
Clc1ccccc1-c1noc(-c2cccs2)n1	-0.76
CC(C)c1ccc(N2C=Nc3ccc(C(C)C)cc3C2)cc1	0.31
Cc1nn2c3c(cnc2c1-c1ccc(F)cc1)C(=O)CC(c1cccs1)C3 (centres undefined)	4.2*
COc1cc(C2CC(=O)Nc3nc(N)[nH]c(=O)c32)ccc1OCc1ccc(Cl)cc1 (centres undefined)	-0.79
O=C(c1ccccc1Cl)c1nccn1Cc1ccc(Cl)cc1	0.41
O=C(CCSc1nc(-c2ccco2)cc(C(F)(F)F)n1)NCc1cccnc1	2.2
COC(=O)c1cc(S(=O)(=O)C(C)C)c(S(C)(=O)=O)s1	-0.98
CC1CCC(C(C)C)C(OC(=O)Cn2c[n+](C)c3ccccc32)C1 (centres undefined)	-0.93
Fc1c(CSC2=NCCN2)cccc1CSC1=NCCN1	-3.5
Cc1ccc(C)c(Nc2nc(-c3cccnc3)cs2)c1	3.3*
COc1ccc(C2c3c(oc4cc(C)c(C)cc4c3=O)C(=O)N2c2ccc(C)cn2)cc1OC (centres undefined)	0.71
CC(C)OC(=O)c1cccc(C(=O)O)n1	1.6
CCOC(=O)C1=C(C)N=C2SCC(=O)N2C1c1cccc(OC)c1OC (centres undefined)	-0.18
O=S(=O)(CCc1ccncc1)c1ccc(Cl)cc1	4.3*
